Several values for one entry are separate records, joined by “and”; a condition that tells them apart may be missing. Identical values can stand only once. Among all 5,500 compounds or so, about 2,000 (36%) were called active. About 18% were inconclusive and are not listed. Cut-off read from the data, not from the text of the source: active = normalized growth mostly below about 0.91 (no sharp cut-off); inconclusive = no clear call, values can overlap the other calls; inactive = mostly above about 0.92. This is one part of the list.
Experiment: chemical genetic growth profiling, strain panel (AID 1159580);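 note: tested at 20 µM; growth read once vehicle control cultures reached saturation at 30 °C; 1 = growth at the plate median or of vehicle wells; lower values mean less growth of the strain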
Conditions: S. cerevisiae deletion strains, growth OD

O=C1OC(=O)C2C3CCC(O3)C12 (stereo not given)
normalized growth (locus YAL013W, strain DEP1, stronger effect = lower value): 1.03 (inactive) | normalized growth (locus YAL021C, strain ccr4, stronger effect = lower value): 1.02 (inactive) | normalized growth (locus YAL026C, strain drs2, stronger effect = lower value): 1.02 (inactive) | normalized growth (locus YAL030W, strain snc1, stronger effect = lower value): 1.03 (inactive) | normalized growth (locus YAL040C, strain CLN3, stronger effect = lower value): 1 (inactive) | normalized growth (locus YBL061C, strain skt5, stronger effect = lower value): 1.01 (inactive) | normalized growth (locus YBR009C, strain hhf1, stronger effect = lower value): 1 (inactive) | normalized growth (locus YBR021W, strain FUR4, stronger effect = lower value): 0.947 (inactive) | normalized growth (locus YBR023C, strain chs3, stronger effect = lower value): 1.02 (inactive) | normalized growth (locus YBR171W, strain sec66, stronger effect = lower value): 1.02 (inactive) | normalized growth (locus YBR229C, strain ROT2, stronger effect = lower value): 1 (inactive) | normalized growth (locus YBR231C, strain swc5, stronger effect = lower value): 1 (inactive) | normalized growth (locus YBR279W, strain paf1, stronger effect = lower value): 1 (inactive) | normalized growth (locus YCL011C, strain gbp2, stronger effect = lower value): 1.01 (inactive) | normalized growth (locus YCL016C, strain dcc1, stronger effect = lower value): 1.03 (inactive) | normalized growth (locus YCL029C, strain bik1, stronger effect = lower value): 0.966 (inactive) | normalized growth (locus YCL061C, strain MRC1 (second series), stronger effect = lower value): 1 (inactive) | normalized growth (locus YCL069W, strain vba3, stronger effect = lower value): 0.994 (inactive) | normalized growth (locus YCR088W, strain abp1, stronger effect = lower value): 1.01 (inactive) | normalized growth (locus YDL005C, strain med2, stronger effect = lower value): 1.01 (inactive) | normalized growth (locus YDL035C, strain GPR1, stronger effect = lower value): 1.01 (inactive) | normalized growth (locus YDL040C, strain nat1, stronger effect = lower value): 1 (inactive) | normalized growth (locus YDL074C, strain BRE1, stronger effect = lower value): 1.01 (inactive) | normalized growth (locus YDL101C, strain DUN1, stronger effect = lower value): 1.01 (inactive) | normalized growth (locus YDL134C, strain PPH21, stronger effect = lower value): 1.02 (inactive) | normalized growth (locus YDL185W, strain tfp1, stronger effect = lower value): 0.937 (inactive) | normalized growth (locus YDL192W, strain arf1, stronger effect = lower value): 0.977 (inactive) | normalized growth (locus YDR001C, strain nth1, stronger effect = lower value): 1 (inactive) | normalized growth (locus YDR069C, strain doa4, stronger effect = lower value): 1.01 (inactive) | normalized growth (locus YDR101C, strain arx1, stronger effect = lower value): 0.982 (inactive) | normalized growth (locus YDR137W, strain rgp1, stronger effect = lower value): 1.06 (inactive) | normalized growth (locus YDR150W, strain NUM1, stronger effect = lower value): 1.03 (inactive) and 1 (inactive) | normalized growth (locus YDR159W, strain sac3, stronger effect = lower value): 0.98 (inactive) | normalized growth (locus YDR162C, strain NBP2, stronger effect = lower value): 0.987 (inactive) | normalized growth (locus YDR195W, strain ref2): 0.975 (inactive) | normalized growth (locus YDR297W, strain sur2, stronger effect = lower value): 0.998 (inactive) | normalized growth (locus YDR318W, strain mcm21, stronger effect = lower value): 0.981 (inactive) | normalized growth (locus YDR334W, strain swr1, stronger effect = lower value): 0.992 (inactive) | normalized growth (locus YDR335W, strain msn5, stronger effect = lower value): 1.02 (inactive) | normalized growth (locus YDR363W, strain ESC2, stronger effect = lower value): 1.03 (inactive) | normalized growth (locus YDR388W, stronger effect = lower value): 0.956 (inactive) | normalized growth (locus YDR392W, strain spt3, stronger effect = lower value): 1.09 (inactive) | normalized growth (locus YDR502C, strain sam2, stronger effect = lower value): 0.966 (inactive) | normalized growth (locus YEL003W, strain gim4, stronger effect = lower value): 1.01 (inactive) | normalized growth (locus YEL037C, strain rad23, stronger effect = lower value): 1.02 (inactive) | normalized growth (locus YEL061C, strain CIN8 (second series), stronger effect = lower value): 1 (inactive) | normalized growth (locus YEL061C, strain CIN8, stronger effect = lower value): 1.02 (inactive) | normalized growth (locus YER002W, strain NOP16, stronger effect = lower value): 1.02 (inactive) | normalized growth (locus YER015W, strain faa2, stronger effect = lower value): 1.01 (inactive) | normalized growth (locus YER016W, strain bim1, stronger effect = lower value): 1.01 (inactive) | normalized growth (locus YER110C, stronger effect = lower value): 0.97 (inactive) | normalized growth (locus YER111C, strain swi4, stronger effect = lower value): 1.02 (inactive) | normalized growth (locus YER155C, strain BEM2 (second series), stronger effect = lower value): 1.02 (inactive) | normalized growth (locus YER155C, strain BEM2, stronger effect = lower value): 1.02 (inactive) | normalized growth (locus YER167W, strain BCK2, stronger effect = lower value): 1 (inactive) | normalized growth (locus YFR010W, strain ubp6, stronger effect = lower value): 0.967 (inactive) | normalized growth (locus YGL078C, strain dbp3, stronger effect = lower value): 0.98 (inactive) | normalized growth (locus YGL086W, strain mad1, stronger effect = lower value): 0.995 (inactive) | normalized growth (locus YGL167C, strain pmr1, stronger effect = lower value): 1.01 (inactive) | normalized growth (locus YGL173C, strain kem1, stronger effect = lower value): 1 (inactive) | normalized growth (locus YGL227W, strain vid30, stronger effect = lower value): 0.996 (inactive) | normalized growth (locus YGL240W, strain doc1, stronger effect = lower value): 0.981 (inactive) | normalized growth (locus YGL248W, strain PDE1, stronger effect = lower value): 1.01 (inactive) | normalized growth (locus YGL253W, strain hxk2, stronger effect = lower value): 1.03 (inactive) | normalized growth (locus YGR078C, strain PAC10, stronger effect = lower value): 1.03 (inactive) | normalized growth (locus YGR135W, strain pre9, stronger effect = lower value): 0.967 (inactive) | normalized growth (locus YGR229C, strain SMI1, stronger effect = lower value): 1.02 (inactive) | normalized growth (locus YGR252W, strain gcn5, stronger effect = lower value): 0.982 (inactive) | normalized growth (locus YHR013C, strain ard1, stronger effect = lower value): 1.05 (inactive) | normalized growth (locus YHR027C, strain rpn1, stronger effect = lower value): 1.04 (inactive) | normalized growth (locus YHR030C, strain SLT2, stronger effect = lower value): 1.01 (inactive) and 0.877 (inactive) | normalized growth (locus YHR079C, strain IRE1 (second series), stronger effect = lower value): 0.98 (inactive) | normalized growth (locus YHR079C, strain IRE1, stronger effect = lower value): 0.919 (inactive) | normalized growth (locus YHR094C, strain hxt1, stronger effect = lower value): 0.98 (inactive) | normalized growth (locus YHR129C, strain ARP1, stronger effect = lower value): 1.03 (inactive) | normalized growth (locus YHR142W, strain chs7, stronger effect = lower value): 1.04 (inactive) | normalized growth (locus YHR200W, strain rpn10, stronger effect = lower value): 0.977 (inactive) | normalized growth (locus YIL066C, strain RNR3, stronger effect = lower value): 1.02 (inactive) | normalized growth (locus YIL073C, strain SPO22, stronger effect = lower value): 1.02 (inactive) | normalized growth (locus YIL125W, strain kgd1, stronger effect = lower value): 0.973 (inactive) | normalized growth (locus YIR030C, strain dcg1, stronger effect = lower value): 0.985 (inactive) | normalized growth (locus YJL092W, strain hpr5, stronger effect = lower value): 1.01 (inactive) | normalized growth (locus YJL095W, strain BCK1 (second series), stronger effect = lower value): 1.01 (inactive) | normalized growth (locus YJL095W, strain BCK1, stronger effect = lower value): 1 (inactive) and 0.875 (active) | normalized growth (locus YJL115W, strain asf1, stronger effect = lower value): 1 (inactive) | normalized growth (locus YJL129C, strain trk1, stronger effect = lower value): 1.03 (inactive) | normalized growth (locus YJL134W, strain LCB3, stronger effect = lower value): 1.01 (inactive) | normalized growth (locus YJL154C, strain vps35, stronger effect = lower value): 0.999 (inactive) | normalized growth (locus YJL164C, strain tpk1, stronger effect = lower value): 1 (inactive) | normalized growth (locus YJL166W, strain qcr8, stronger effect = lower value): 0.99 (inactive) | normalized growth (locus YJL168C, strain set2, stronger effect = lower value): 0.984 (inactive) | normalized growth (locus YJL187C, strain SWE1 (second series), stronger effect = lower value): 1.01 (inactive) | normalized growth (locus YJR043C, strain POL32, stronger effect = lower value): 1 (inactive) | normalized growth (locus YJR066W, strain TOR1, stronger effect = lower value): 0.872 (inactive) | normalized growth (locus YJR075W, strain HOC1, stronger effect = lower value): 1.02 (inactive)

Reference: PubChem BioAssay AID1159580 (chemical genetic matrix, 2015)
